# Screening data from PubChem BioAssay.
# IL1B secr inh – qHTS for Inhibitors of Inflammasome Signaling: IL-1-beta AlphaLISA Primary Screen; THP-1 LPS/ATP IL-1B secretion, AlphaLISA, 16 h; hits give low values; activity change, % at 57.5 µM; actives 4.7% (n = 360,000); in the data active = activity change below about -50%; inconclusive = mostly about -30% to -49%
#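 THP-1 cells pretreated 1 hr with compounds (up to 57.5 uM final), then stimulated with LPS (250 ng/mL final) plus ATP (1.25 mM final); secreted IL-1B measured by AlphaLISA after 16 hr, decreased signal indicating inhibition.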
# HT1080 IDH1KD tx – qHTS for induction of synthetic lethality in tumor cells producing 2HG: qHTS for the HT-1080-IDH1KD cell line; Potency, µM (series often up to 46.1 µM), inactives show top-dose activity, negative = toxicity, hits mostly cytotoxic; actives 2% (n = 360,000); HT-1080 IDH1 knockdown viability, ATP luminescence, 48 h; AID 686971, 2013;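 also: potency is read from the fitted curve at half-maximal effect; 0% = DMSO wells and -100% = cell-free medium wells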
#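 Assay cells: HT-1080 with IDH1 knockdown, 750 per well, RPMI/5% FBS. Exposure: 48 h at 37 °C following 2 h pre-incubation. Read: CellTiter-Glo luminescence; fitted concentration-response, curve class assigned.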
# HT1080NT lethal – qHTS for induction of synthetic lethality in tumor cells producing 2HG: qHTS for the HT-1080-NT fibrosarcoma cell line; HT-1080-NT fibrosarcoma viability, CellTiter-Glo ATP luminescence, 48 h; actives 1.6% (n = 360,000); Potency, µM (highest dose often 46.1 µM), for inactives: top-dose activity, negative = less viability, hits mostly cytotoxic;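 also: NT is the 2HG producing partner of a matched IDH1 knockdown line; potency is read from the fitted curve at half-maximal effect; 0% = DMSO-treated cells and -100% = media-only wells without cells; nearly all actives have a fitted effect of over 55% in size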
#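 750 cells/well, RPMI + 5% FBS; 2 h settle, compound pin-transfer, 48 h at 37 degrees C. CellTiter-Glo 10 min RT, luminescence. Normalized to DMSO and media-only wells.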
# KB-V1 cytotox – qHTS assay for MDR1-selective chemotherapeutics: Primary screen using the drug-selected MDR subline cells KB-V1. AID 1347076, 2019. actives 3.4% (n = 400,000). KB-V1 MDR cells viability, CellTiter-Glo, 72 h. Potency, µM (series often up to 46.1 µM), most hits filed as cytotoxic; also: potency is read from the fitted curve at half-maximal effect; nearly all actives have a fitted effect of over 60% in size
#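 Luminescent ATP read-out (CellTiter-Glo, 10 min) measures survival of drug-selected KB-V1 MDR cells after 72 h, 37 degrees C compound exposure. Medium: phenol-red-free DMEM, 10% FBS. Values from fitted concentration-response curves.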
# KB-3-1 tox – qHTS assay for MDR1-selective chemotherapeutics: Primary screen using the parental adenocarcinoma cell KB-3-1; KB-3-1 viability, CellTiter-Glo ATP luminescence, 72 h; Potency, µM (titrated, usually from 46.1 µM), actives largely listed as cytotoxic; actives 1.4% (n = 400,000); also: potency is read from the fitted curve at half-maximal effect; nearly all actives have a fitted effect of over 60% in size
#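 Parental KB-3-1 adenocarcinoma cells in phenol-red-free DMEM with 10% FBS were pin-treated with compounds at several concentrations, incubated 72 h at 37 °C, and viability read by CellTiter-Glo luminescence; concentration-effect curves were fitted after normalization.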
# Active calls of the source: *; i = inactive; ? = inconclusive; . = no result shown; ! = not confirmed by another sample. A selection: hits, their analogues and other compounds. The true share with any hit is near 8.8%. Unless noted, calls follow the shape of the dose curve; as a rule, active = well fitted curve in the direction sought with a large enough effect; inconclusive = small, poorly fitted or top-dose-only effect, or another doubt; inactive = no such curve, though single readings can be large; an effect the other way counts as inactive or inconclusive. Unless noted, % is scaled to controls: 0 for no effect and ±100 for the full control effect.
SMILES,IL1B secr inh,HT1080 IDH1KD tx,HT1080NT lethal,KB-V1 cytotox,KB-3-1 tox
CCOC(=O)c1cccc(NC(=O)c2cnc3sc(N4CCOCC4)nn3c2=O)c1,.,.,.,i,i
Cc1ccccc1Cn1c(CN2CCc3ccccc3C2)nc2c1c(=O)n(C)c(=O)n2C,-59*,?,?,23µM*,i
Cc1ccc(/C=C/C(=O)NC(=S)Nc2ccccc2C(=O)NC2CCCCC2)cc1,-11,19%,7%,i,i
Cc1nnc(Sc2cc(NCCO)c([N+](=O)[O-])c3nonc23)s1,2,?,?,?,i
NNc1nc2ccc(Cl)cc2s1,-20,-4%,?,?,?
CCOC(=O)Cc1csc(NS(=O)(=O)c2ccc(OC)cc2)n1,-2,12%,-1%,?,i
Cc1ccc(NC2=NC3(CCCC3)N=C(N)N2)c(C)c1,-3,16µM*,18µM*,i,4.1µM*
Cc1nnc(SCC(=O)Nc2c(C)n(C)n(-c3ccccc3)c2=O)n1Cc1ccccc1,0,1%,-1%,i,i
O=C(Nc1cccnc1Cl)c1cc([N+](=O)[O-])ccc1Cl,-63*,?,?,i,i
CC(C)OCCCn1c(=O)c2ccccc2n2c(CCC(=O)NC3CCN(Cc4ccccc4)CC3)nnc12,-51*,1%,10%,i,i
O=C(Oc1c(Cl)cc(Cl)c2cccnc12)c1ccco1,?,?,?,2.1µM*,?
NS(=O)(=O)c1ccc(NC(=O)c2cnn3c2NC(=C2CC2)C=C3C(F)F)cc1,.,.,.,?,i
COc1cc(NC(=O)Cc2nn(C)c(=O)c3ccccc23)cc(OC)c1OC,29,8%,-12%,15µM*,i
CCOc1cc(CNCCO)c(Cl)cc1OCC(=O)NCCc1ccccc1,-5,30%,1%,i,i
C[C@@H]1C(=O)O[C@H]2[C@H](O)[C@@]34[C@H]5C[C@@H](C(C)(C)C)[C@]36[C@@H](OC(=O)[C@@H]6O)O[C@@]4(C(=O)O5)[C@@]12O,-4,21%,6%,i,i
Cc1ccccc1NC(=O)COC(=O)c1ccccc1OCC(=O)Nc1ccc(Br)cc1,.,.,.,i,i
Cn1c(=O)c2c(nc(CN3CCN(c4ccccc4F)CC3)n2Cc2ccc(F)cc2)n(C)c1=O,.,.,.,i,i
O=S(=O)(Nc1nc2ccccc2nc1N1CCN(c2ccccc2)CC1)c1ccc(F)cc1,9,-7%,-10%,5.2µM*,?
COc1ccc(-c2nn(C)c(=O)c3ccccc23)cc1NC(=O)COc1ccc(C)cc1,-11,-14%,-5%,i,?
Cn1c(=O)c2c(ncn2CCCc2ccccc2)n(C)c1=O,14,0%,-1%,15µM*,?
Cc1ccc(-n2nnnc2-c2cnc(-c3cccnc3)nc2C(F)(F)F)cc1,-4,-12%,-1%,21µM*,?
O=C(NCCC1=CCCCC1)c1[nH]c(C(F)(F)F)nc1-c1ccccc1,0,?,?,?,?
Cc1c(Cl)c([N+](=O)[O-])nn1CC(=O)NCc1cccs1,-3,-3%,7%,18µM*,i
O=C(CN1c2cccc3cccc(c23)S1(=O)=O)N1CCN(c2ccccc2)CC1,11,-28%,-2%,9.2µM*,i
Cc1oc2c(c1C(=O)c1ccc(Cl)cc1)C(=O)C(=O)c1ccccc1-2,4,-7%,-5%,16µM*,?
SMILES,IL1B secr inh,HT1080 IDH1KD tx,HT1080NT lethal,KB-V1 cytotox,KB-3-1 tox
CC(NC(=O)Nc1ccc(Cl)c(Cl)c1)C(c1ccccc1)N1CCOCC1 (stereo not drawn),-11,?,23µM*,?,i
CCC(=O)N1CCN(c2ccc(NC(=O)c3ccc(N4CCOCC4)c([N+](=O)[O-])c3)cc2)CC1,i,1%,11%,i,i
COc1cccc(OCC(=O)N(C)Cc2nc(-c3cccc(C)c3)no2)c1,-1,-15%,-20%,23µM*,i
Cc1ccc2c(c1)NC(=O)CC(c1ccccc1)=N2,-10,-3%,8%,i,i
CS(=O)(=O)N(CC(=O)N1CCN(Cc2ccccc2)CC1)c1cccc([N+](=O)[O-])c1,23,3%,15%,i,i
CS(=O)(=O)N(CC(=O)Nc1ccccc1)Cc1ccc(Cl)cc1,-2,-9%,4%,i,i
Cc1cc(C)cc(NC(=O)CSc2nc(N)c(NC(=O)c3cccs3)c(=O)[nH]2)c1,0,4%,7%,i,i
COc1ccc2nc3ccccc3nc2c1N,-63*,?,-24%,?,i
O=C(NCc1ccccc1Cl)c1ccc(NC(=O)N2CCSc3ccccc32)cc1,.,.,.,i,i
COc1cc(NC(=O)COc2ccc([N+](=O)[O-])cc2)ccc1NC(=O)c1ccco1,?,6%,10%,i,i
COc1cc2nc(N3CCN(C(=O)OCc4ccccc4)[C@H](C(=O)NC(C)(C)C)C3)nc(N)c2cc1OC,-19,?,18µM*,i,i
O=C(Oc1c(CN2CCOCC2)cc(Cl)c2cccnc12)c1ccccc1Cl,-91*,6.5µM*,?,?,?
Cc1ccc2[nH]c(C(=O)NN=C3CCCCC3)c(-c3ccccc3)c2c1,20,?,?,?,i
CSc1ccccc1NC(=O)c1ccccc1N(C)S(C)(=O)=O,8,0%,-2%,i,i
CC1(C)Cc2ccccc2C(c2cc3ccccc3oc2=O)=N1,0,?,21µM*,i,?
Oc1ccc(Cl)cc1CNCc1cccc2ccccc12,-21,5%,0%,i,i
CCCCCCSc1ccc(-c2nc3ccc(C)cn3c2NCc2ccccc2)cc1,-110*!,-3%,1%,?,?
COc1ccc(CCNC(=O)CCc2c(C)nc3c(c(C)nn3-c3ccc(C)c(C)c3)c2C)cc1OC,.,.,.,i,i
